Laboratory results from PubChem BioAssay (EPA / NIEHS).
Active and inactive are the calls of the source. How the source made its calls: active means hit-call score of the fitted dose curve at least 0.9, where 1 is the maximum; inactive means score below 0.9.

Columns and labels:
[1] = read-out: Tumor necrosis factor receptor superfamily member 6 (Homo sapiens) (UniProt P25445); experiment: LTEA_HepaRG_FAS: Life Technologies and Expression Analysis (LTEA) Assay for Fas cell surface death receptor (FAS) using HepaRG (AID 2283447); details: mRNA level, 48 h; actives raise or lower the signal
Outline: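 Differentiated human HepaRG cells, pre-cultured 48 h, were exposed in duplicate for 48 h to 8-point half-log concentrations (top 100 uM, 0.5% DMSO) in serum-free induction medium; FAS mRNA measured by qRT-PCR, normalized to ACTB/GAPDH/POLR2A, bidirectional fit versus DMSO.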

[2] = read-out: Fatty acid synthase (Homo sapiens) (UniProt P49327); experiment: LTEA_HepaRG_FASN: Life Technologies and Expression Analysis (LTEA) Assay for Fatty Acid Synthase (FASN) using HepaRG (AID 2283448); details: mRNA level, 48 h; actives raise or lower the signal
Outline: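 FASN expression changes, up or down relative to 0.5% DMSO, were measured by qRT-PCR in human HepaRG cells after 48 h treatment with chemicals at eight concentrations (half-log steps from 100 uM).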

[3] = read-out: Cyclin D2 (CCND2), CCND2 (gene 894); experiment: LTEA_HepaRG_CCND2: Life Technologies and Expression Analysis (LTEA) Assay for Cyclin D2 (CCND2) using HepaRG (AID 2283449); details: mRNA level, 48 h; actives raise or lower the signal;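 further: CCND2 transcript measured by TaqMan qRT-PCR and normalised to three housekeeping genes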
Outline: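 Differentiated human HepaRG cells were exposed for 48 h in serum-free induction medium to eight half-log concentrations topping at 100 uM (0.5% DMSO vehicle). CCND2 mRNA was quantified by TaqMan qRT-PCR, normalised to ACTB, GAPDH and POLR2A, and fitted bidirectionally against DMSO.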

[4] = read-out: Cyclin Dependent Kinase Inhibitor 1A (CDKN1A), CDKN1A (gene 1026); experiment: LTEA_HepaRG_CDKN1A: Life Technologies and Expression Analysis (LTEA) Assay for Cyclin Dependent Kinase Inhibitor 1A (CDKN1A) using HepaRG (AID 2283450); details: mRNA level, 48 h; actives raise or lower the signal
Outline: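 Differentiated HepaRG cells in serum-free induction medium, exposed 48 h in duplicate to eight half-log concentrations up to 100 uM in 0.5% DMSO. mRNA measured by TaqMan qRT-PCR, normalized to ACTB, GAPDH, POLR2A; bidirectional fit versus DMSO.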

[5] = read-out: Cyclin D1 (CCND1), CCND1 (gene 595); experiment: LTEA_HepaRG_CCND1: Life Technologies and Expression Analysis (LTEA) Assay for Cyclin D1 (CCND1) using HepaRG (AID 2283451); details: mRNA level, 48 h; actives raise or lower the signal;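 on AC50: TaqMan qRT-PCR transcript level normalised to ACTB GAPDH and POLR2A housekeeping genes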
Outline: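 Differentiated HepaRG cells exposed 48 h in serum-free induction medium to eight half-log concentrations from 100 uM top, 0.5% DMSO, duplicates. CCND1 mRNA measured by Fluidigm TaqMan qRT-PCR, normalised to ACTB, GAPDH, POLR2A; bidirectional fit.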

[6] = read-out: catalase (CAT), CAT (gene 847); experiment: LTEA_HepaRG_CAT: Life Technologies and Expression Analysis (LTEA) Assay for catalase (CAT) using HepaRG (AID 2283452); details: mRNA level, 48 h; actives raise or lower the signal;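 on AC50: TaqMan qRT-PCR signal normalized to ACTB GAPDH and POLR2A housekeeping genes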
Outline: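 Differentiated HepaRG cells in serum-free induction medium were dosed 48 h in duplicate, eight half-log concentrations from 100 uM in 0.5% DMSO. Transcript measured by TaqMan qRT-PCR, normalised to ACTB/GAPDH/POLR2A, fitted bidirectionally against DMSO.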

[7] = read-out: flavin-containing dimethylaniline monooxygenases 3 (FMO3), FMO3 (gene 2328); experiment: LTEA_HepaRG_FMO3: Life Technologies and Expression Analysis (LTEA) Assay for flavin-containing dimethylaniline monooxygenases 3 (FMO3) using HepaRG (AID 2283453); details: mRNA level, 48 h; actives raise or lower the signal
Outline: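 Differentiated HepaRG cells in serum-free induction medium, exposed 48 h in duplicate to 8 half-log concentrations up to 100 uM in 0.5% DMSO. FMO3 mRNA by qRT-PCR, normalized to ACTB, GAPDH, POLR2A; bidirectional fit vs DMSO.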

[8] = read-out: Cytochrome P450 (CYP1A1), CYP1A1 (gene 1543); experiment: LTEA_HepaRG_CYP1A1: Life Technologies and Expression Analysis (LTEA) Assay for Cytochrome P450 (CYP1A1) using HepaRG (AID 2283454); details: mRNA level, 48 h; actives raise or lower the signal
Outline: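 Differentiated human HepaRG cells, after 48 h plating, exposed in duplicate for 48 h in serum-free induction medium to 8 half-log concentrations up to 100 uM in 0.5% DMSO. CYP1A1 mRNA by qRT-PCR, normalized to ACTB/GAPDH/POLR2A; bidirectional fit versus DMSO.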

[9] = read-out: CFLAR gene, CFLAR (gene 8837); experiment: LTEA_HepaRG_CFLAR: Life Technologies and Expression Analysis (LTEA) Assay for CFLAR gene using HepaRG (AID 2283455); details: mRNA level, 48 h; actives raise or lower the signal
Outline: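 HepaRG cells were plated for 48 h, switched to serum-free induction medium, then exposed in duplicate for 48 h to 8 concentrations (top 100 uM, half-log steps, 0.5% DMSO). CFLAR mRNA was measured by qRT-PCR, normalized to ACTB, GAPDH and POLR2A.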

[10] = CEETOX_H295R_PROG: CeeTox H295R High-throughput Steroidogenesis Assay for Progesterone (PROG) (AID 2283442); details: actives raise or lower the signal;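 on AC50: human H295R adrenal cells primed with 10 µM forskolin before dosing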
Outline: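 H295R adrenal cells prestimulated 48 h with 10 uM forskolin, then exposed 48 h to test chemical in 0.1% DMSO. Progesterone in medium quantified by HPLC-MS/MS after MTBE extraction; viability checked by MTT in same wells.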

Measured: AC50

Chain of Fatty acid synthase (Homo sapiens) (P49327 whole entry, looked up): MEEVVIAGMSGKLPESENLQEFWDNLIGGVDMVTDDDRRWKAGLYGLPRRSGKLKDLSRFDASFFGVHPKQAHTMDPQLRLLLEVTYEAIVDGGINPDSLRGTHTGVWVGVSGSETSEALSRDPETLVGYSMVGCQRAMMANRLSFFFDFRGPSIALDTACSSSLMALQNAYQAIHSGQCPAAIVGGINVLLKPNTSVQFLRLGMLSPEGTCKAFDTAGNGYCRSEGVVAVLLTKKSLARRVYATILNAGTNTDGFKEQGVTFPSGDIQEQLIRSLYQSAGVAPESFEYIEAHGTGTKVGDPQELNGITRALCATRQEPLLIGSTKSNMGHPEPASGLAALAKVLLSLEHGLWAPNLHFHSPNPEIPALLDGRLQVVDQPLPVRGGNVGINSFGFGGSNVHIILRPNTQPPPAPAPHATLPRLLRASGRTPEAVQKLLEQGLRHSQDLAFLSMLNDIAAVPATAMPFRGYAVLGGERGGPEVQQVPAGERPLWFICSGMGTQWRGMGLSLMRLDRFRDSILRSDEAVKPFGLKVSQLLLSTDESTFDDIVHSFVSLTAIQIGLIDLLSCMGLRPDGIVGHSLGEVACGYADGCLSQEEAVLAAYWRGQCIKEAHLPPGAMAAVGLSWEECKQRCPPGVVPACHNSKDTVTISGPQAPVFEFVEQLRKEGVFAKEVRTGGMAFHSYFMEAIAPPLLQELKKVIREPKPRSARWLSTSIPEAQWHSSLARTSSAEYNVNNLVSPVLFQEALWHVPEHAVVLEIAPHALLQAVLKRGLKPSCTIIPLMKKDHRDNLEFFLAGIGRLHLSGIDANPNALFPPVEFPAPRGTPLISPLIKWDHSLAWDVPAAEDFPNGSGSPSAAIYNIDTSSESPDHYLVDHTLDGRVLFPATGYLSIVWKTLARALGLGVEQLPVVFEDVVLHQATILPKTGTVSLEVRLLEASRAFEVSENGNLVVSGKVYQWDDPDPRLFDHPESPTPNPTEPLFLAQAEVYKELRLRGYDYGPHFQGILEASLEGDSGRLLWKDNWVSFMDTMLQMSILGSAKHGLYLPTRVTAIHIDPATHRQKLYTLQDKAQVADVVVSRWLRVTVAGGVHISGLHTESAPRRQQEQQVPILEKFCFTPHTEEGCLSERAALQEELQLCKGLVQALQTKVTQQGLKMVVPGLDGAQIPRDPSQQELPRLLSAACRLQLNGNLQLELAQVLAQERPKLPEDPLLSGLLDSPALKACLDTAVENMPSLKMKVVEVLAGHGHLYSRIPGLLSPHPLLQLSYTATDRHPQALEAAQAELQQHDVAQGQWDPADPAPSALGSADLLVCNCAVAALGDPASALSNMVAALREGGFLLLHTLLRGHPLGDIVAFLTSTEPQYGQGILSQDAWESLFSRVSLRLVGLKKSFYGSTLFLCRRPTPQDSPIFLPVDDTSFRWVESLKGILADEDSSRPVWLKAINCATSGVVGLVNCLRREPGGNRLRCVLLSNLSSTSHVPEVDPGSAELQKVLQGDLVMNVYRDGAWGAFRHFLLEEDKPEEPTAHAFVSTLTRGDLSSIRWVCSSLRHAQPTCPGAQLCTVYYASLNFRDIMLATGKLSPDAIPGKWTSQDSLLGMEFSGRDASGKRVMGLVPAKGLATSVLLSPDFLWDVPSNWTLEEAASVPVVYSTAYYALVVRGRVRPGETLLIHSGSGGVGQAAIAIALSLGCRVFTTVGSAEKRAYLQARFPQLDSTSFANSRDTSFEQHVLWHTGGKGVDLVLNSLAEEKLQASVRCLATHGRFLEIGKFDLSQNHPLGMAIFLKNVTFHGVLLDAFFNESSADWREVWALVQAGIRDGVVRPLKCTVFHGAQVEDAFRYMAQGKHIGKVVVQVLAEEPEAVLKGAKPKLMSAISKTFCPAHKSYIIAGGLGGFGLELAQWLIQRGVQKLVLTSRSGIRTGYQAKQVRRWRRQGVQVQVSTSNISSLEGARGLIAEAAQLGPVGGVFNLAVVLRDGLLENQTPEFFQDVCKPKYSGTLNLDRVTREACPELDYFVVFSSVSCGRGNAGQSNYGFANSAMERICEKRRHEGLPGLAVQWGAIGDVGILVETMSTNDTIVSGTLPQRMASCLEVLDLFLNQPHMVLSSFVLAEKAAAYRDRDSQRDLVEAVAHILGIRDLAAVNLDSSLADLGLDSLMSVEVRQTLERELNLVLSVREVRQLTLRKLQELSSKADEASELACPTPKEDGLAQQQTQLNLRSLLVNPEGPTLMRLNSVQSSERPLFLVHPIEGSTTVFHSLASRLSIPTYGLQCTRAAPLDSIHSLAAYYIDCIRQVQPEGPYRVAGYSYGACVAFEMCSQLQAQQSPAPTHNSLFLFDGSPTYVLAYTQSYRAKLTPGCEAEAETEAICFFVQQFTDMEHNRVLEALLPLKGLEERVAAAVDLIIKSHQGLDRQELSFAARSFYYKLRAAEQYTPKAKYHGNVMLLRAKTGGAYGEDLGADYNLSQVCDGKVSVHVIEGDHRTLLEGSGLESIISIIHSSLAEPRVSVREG

NC(=Nc1ccccc1)Nc1ccccc1
active: [8] 50 µM
not listed: [10]
inactive: all other assays above

CC1=C(C)S(=O)(=O)CCS1(=O)=O
active: [10] 1.03 µM | [1] 76.8 µM | [2] 81.6 µM | [4] 85.4 µM | [7] 90.9 µM | [8] 50 µM
inactive: [3] | [5] | [6] | [9]

CC(=O)S[C@H](C(=O)N[C@H]1Cc2ccccc2[C@H]2CCC[C@@H](C(=O)O)N2C1=O)C(C)C
not listed: [10]
inactive: all other assays above

O=C1CCCCC1
not listed: [10]
inactive: all other assays above

Oc1ccc(O)cc1
active: [10] 3.17 µM | [8] 50 µM
not listed: [1]
inactive: all other assays above

CC(C)(O)c1ccc(CNC(=O)c2cccnc2Oc2ccc(F)cc2)cc1
active: [8] 67.4 µM
not listed: [1]
inactive: all other assays above

O=C(Oc1ccccc1)c1cccc(C(=O)Oc2ccccc2)c1
active: [8] 67.7 µM
not listed: [1]
inactive: all other assays above

CN(C)C(=O)NC1(c2ccccc2)CCN(CCC[C@]2(c3ccc(Cl)c(Cl)c3)CCCN(C(=O)c3ccccc3)C2)CC1
inactive: [10] | [3] | [8] | [9]
active: [4] 18.4 µM | [5] 22.7 µM | [6] 18.8 µM

CCCCOC(=O)CCCCC(=O)OCCCC
active: [8] 50 µM
not listed: [10]
inactive: all other assays above

Cc1cc(Cc2ccc(N)c(C)c2)ccc1N
active: [10] 18.9 µM | [8] 50 µM
inactive: all other assays above

S=c1[nH]c2ccccc2s1
active: [8] 10.1 µM
not listed: [1] | [2]
inactive: all other assays above

CC(=O)O[C@]1(C(C)=O)CC[C@H]2[C@@H]3C=C(Cl)C4=CC(=O)[C@@H]5C[C@@H]5[C@]4(C)[C@H]3CC[C@@]21C
active: [3] 0.0078 µM | [6] 50 µM | [9] 50 µM
not listed: [2] | [7]
inactive: all other assays above

O=C1OC(c2ccc(O)cc2)(c2ccc(O)cc2)c2ccccc21
inactive: [3] | [4]
active: [10] 2.39 µM | [5] 78.7 µM | [6] 69.2 µM | [7] 93.8 µM | [8] 50 µM | [9] 76.4 µM

CCN(CC)CCOc1ccc(C(=C(Cl)c2ccccc2)c2ccccc2)cc1
active: [10] 0.0347 µM | [6] 42 µM
not listed: [7]
inactive: all other assays above

N[C@@H](Cc1c[nH]c2ccccc12)C(=O)O
active: [8] 10.9 µM
not listed: [10]
inactive: all other assays above

CCCCCCCCCCCCCCCCO
active: [6] 9.92 µM | [8] 8.36 µM
not listed: [10]
inactive: all other assays above

CCCCCCCCCC[N+](C)(C)[O-]
active: [10] 3.86 µM | [8] 50 µM
not listed: [7]
inactive: all other assays above

Cc1c(C)c2c(c(C)c1O)CCC(C)(COc1ccc(CC3SC(=O)NC3=O)cc1)O2 (centres undefined)
active: [6] 50 µM | [8] 27.5 µM
inactive: [10] | [2] | [4] | [5] | [9]

Nc1nc(Cl)nc2c1ncn2[C@H]1C[C@H](O)[C@@H](CO)O1
inactive: [3] | [9]
active: [10] 0.128 µM | [2] 1.59 µM | [4] 0.168 µM | [5] 3.49 µM | [6] 0.887 µM | [8] 0.749 µM

COc1ccc(C(=O)Nc2nc3ccccc3c(NCc3ccccc3)c2C#N)cc1
active: [10] 1.49 µM | [4] 26.3 µM | [5] 16.8 µM | [6] 18.7 µM | [7] 16.2 µM | [8] 1.39 µM
inactive: [3] | [9]

O=C1NC(=O)C(c2ccccc2)(c2ccccc2)N1
active: [8] 65.1 µM
not listed: [1] | [2] | [7]
inactive: all other assays above

CC(=O)[C@@]1(O)CC[C@H]2[C@@H]3CCC4=CC(=O)CC[C@]4(C)[C@H]3CC[C@@]21C
active: [10] 42.6 µM | [2] 50 µM
not listed: [7] | [8]
inactive: all other assays above

CCCCc1nc2cccnc2n1Cc1ccc(-c2ccccc2-c2nnn[nH]2)cc1
active: [10] 9.12 µM | [2] 50 µM | [8] 50 µM
inactive: [3] | [4] | [5] | [9]

O=C(O)CN(CC(=O)O)CC(=O)O
active: [8] 79.4 µM
not listed: [1] | [2]
inactive: all other assays above

COc1ccc(OC(F)(F)F)cc1CN[C@H]1CCCN[C@H]1c1ccccc1
inactive: [1] | [3]
active: [2] 83.9 µM | [4] 89.6 µM | [5] 87.1 µM | [6] 71.6 µM | [7] 72.7 µM | [8] 12.6 µM | [9] 84.1 µM

O=C1c2c(O)cccc2Cc2cccc(O)c21
active: [8] 22.1 µM
not listed: [2] | [7]
inactive: all other assays above

Oc1ccccc1O
not listed: [7]
inactive: all other assays above
